Usually inhibition stands for the relative decrease from the control value, in per cent.

Structures are written as SMILES. Out of some 340,000 compounds screened, about 1,700 (0.5%) were called active. Shown is part of a subset that was picked to be rich in actives. Values without a mark were called inactive. Cut-off read from the data, not from the text of the source: active = inhibition above about 40%; inactive = the rest.

Cysteine protease ATG4B (Homo sapiens), sequence (Q9Y4P1 whole entry, looked up): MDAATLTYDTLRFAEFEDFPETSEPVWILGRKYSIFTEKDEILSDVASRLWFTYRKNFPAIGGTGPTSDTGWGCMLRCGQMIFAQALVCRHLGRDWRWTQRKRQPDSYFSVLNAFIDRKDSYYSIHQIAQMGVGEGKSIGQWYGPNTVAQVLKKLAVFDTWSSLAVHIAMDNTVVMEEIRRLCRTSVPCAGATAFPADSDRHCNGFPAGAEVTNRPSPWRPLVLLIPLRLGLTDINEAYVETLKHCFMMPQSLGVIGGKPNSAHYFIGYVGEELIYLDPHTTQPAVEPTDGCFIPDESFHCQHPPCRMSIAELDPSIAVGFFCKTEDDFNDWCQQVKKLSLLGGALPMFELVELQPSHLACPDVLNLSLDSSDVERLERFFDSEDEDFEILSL

The assay addresses Cysteine protease ATG4B (Homo sapiens) (UniProt Q9Y4P1). Nature of the assay: ATG4B protease inhibitors, primary screen, biochemical, fluorescence, uHTS (AID 504462). The conditions noted are these: ATG4B cleavage of LC3-PLA2, NBD-HPC fluorescence, 1 h; at 8.33 µM; hits give high values.
For the molecule `COC(=O)CN(c1nc(C)c(Cl)c(OC)n1)S(=O)(=O)c1ccc(C)cc1`, the inhibition is 11.3%.
As to `Cc1ccc(-c2cc(C(=O)N3CCc4ccccc4C3)no2)cc1`, the inhibition was 40% (active).
`O=C(Nc1nnc(SCc2c(Cl)cccc2Cl)s1)c1cccc([N+](=O)[O-])c1`: the inhibition is 7.45%.
In the case of `Cc1ccc(C2=N/C(=C\c3ccc(OS(=O)(=O)c4ccc(C)cc4)cc3)C(=O)O2)cc1`, the inhibition is -3.55%.
The result for `CCc1ccccc1NC(=S)Nc1cc(OC)c(NC(=O)C(C)C)cc1OC` reads 3.4%; that for `Cc1cccc(N2O[C@H]3C=CC2CCCC3)n1`, -2.38%.
Regarding `CN1C(C)(C)CC(NC(=O)CCC(=O)NC2CC(C)(C)N(C)C(C)(C)C2)CC1(C)C`, the inhibition is -1.23%.
In the case of `O=S(=O)(c1ccc(F)cc1)N1CCN(C(=S)NCc2ccco2)CC1`, the inhibition was 0.75%.
For `O=C1CSC(=S)N1/N=C/c1ccc(O)c([N+](=O)[O-])c1`, the inhibition was 74.7% (active).
With `COc1ccc(-c2[nH]nc3c2C(c2ccncc2)C(C#N)=C(N)O3)cc1` (configuration not stated), the inhibition was -11%.
Take `CC(=O)c1c(C)n(-c2ccc(C)cc2)c2ccc(O)cc12`: the inhibition is -0.19%.
On to `CCc1ccc(C(CNc2nc(C(F)(F)F)nc3ccccc23)N(C)C)cc1` (configuration not stated), for which the inhibition was 19.9%.
The result for `O=C(/C=C/NNC(=O)c1cccc(Br)c1)c1ccccc1` reads 8.45%; that for `Cn1c(=O)cc(SCC(=O)N2CCCC2)c2cc(Cl)ccc21`, -13.1%.
For `CCOC(=O)c1ccc(NNC(C)=O)c([N+](=O)[O-])c1`, the inhibition was -7.65%.
The result for `NC(=O)Cc1ccc2sc(-c3ccccc3)nc2c1` reads 71.4% (active); that for `O=C(COCc1cc(-c2ccc3c(c2)OCO3)on1)N1CCN(c2cccc(Cl)c2)CC1`, 5.35%.
On to `Cc1c(Cl)cccc1NC(=O)NCCCN1CCCC1=O`, for which the inhibition was 2.74%.
For the molecule `COc1ccc(NC(=O)C2CCC(CNc3c(N4CCCCC4)c(=O)c3=O)CC2)c(OC)c1` (configuration not stated), the inhibition is 26.1%.
The value for `O=C(N/N=C/c1coc2ccccc2c1=O)c1cc2ccccc2o1` was 61.1% (active).
As to `COc1ccc(C)cc1NC(=O)CSc1nnc2ccc(-c3ccccn3)nn12`, the inhibition was -1.16%.
Turning to `O=C(Nc1cccc(Cl)c1N1CCOCC1)c1ccc2c(c1)OCCO2`, the inhibition is 33.9%.
